Test results reported in PubChem BioAssay (NCI).
Compounds without any hit were thinned out: in the full panel of roughly 83,000, 20% have a hit.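 Step 1: grow cells in 96-well plates. Step 2: add test compound at a single concentration. Step 3: incubate 48 h. Step 4: record percent growth.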 Unmarked numbers belong to inactive results. Calls of active or inactive are those of the source. How the source made its calls: active means growth percent below 10; inactive means the rest.

Legend:
Assay in all cases: NCI-60 one-dose screen, 48 h (100 = growth as untreated, 0 = no growth, -100 = all killed)
Settings in all cases: 10 µM unless noted
[1] = system: NCI-H23 lung
[2] = system: NCI-H226 lung
[3] = system: NCI-H322M lung
[4] = system: HOP-62 NSCLC
[5] = system: NCI-H460 lung
[6] = system: NCI-H522 lung
[7] = system: A549/ATCC NSCLC
[8] = system: 786-0 renal
[9] = system: COLO 205 colon
[10] = system: DU-145 prostate
[11] = system: K-562 leukemia
[12] = system: MALME-3M melanoma
[13] = system: MDA-MB-231 breast
[14] = system: RXF 393 renal
[15] = system: SF-268 CNS
[16] = system: SF-295 CNS
[17] = system: SF-539 CNS
[18] = system: UACC-257 melanoma
[19] = system: M14 melanoma

Compound | growth [1] [%] | growth [2] [%] | growth [3] [%] | growth [4] [%] | growth [5] [%] | growth [6] | growth [7] [%] | growth [8] [%] | growth [9] | growth [10] [%] | growth [11] [%] | growth [12] [%] | growth [13] [%] | growth [14] [%] | growth [15] | growth [16] | growth [17] | growth [18] [%] | growth [19] [%]
CCCCOc1nc2ccc(C)cc2cc1/C=C/C(=O)/C=C(O)/C=C/c1cc2cc(C)ccc2nc1OCCCC | 92 | 102 | 92 | 87.3 | 106 | 85% | 91.7 | 96.5 | 114% | 112 | 99.2 | 118 | 103 | 108 | 103% | 101% | 103% | 89.4 | 98.4
Clc1ccc(C2=NN[C@H](c3cn(-c4ccccc4)nc3-c3ccccc3)C2)cc1 | 52 | 55 | 72.5 | 16.1 | 45.5 | 76.3% | 46.5 | 83.7 | 70.1% | 55.3 | 61.6 | 64.3 | 64.4 | 42.6 | 74.6% | -20.8% (active) | 67% | 66.3 | 71.1
Oc1ccccc1-c1nnc(COc2ccc(Cl)cc2Cl)o1 | 57 | 66.2 | 52.6 | 40.6 | 28.3 | 1.97% (active) | 54.5 | 44.7 | 67% | 48.1 | 44.5 | 68.3 | 48.2 | 63.5 | 8.59% (active) | 47.4% | 52.1% | 58.9 | 42.5
NS(=O)(=O)c1ccc(CCn2c(SCC(=O)N/N=C/c3cc4ccccc4[nH]3)nc3ccccc3c2=O)cc1 | 58.8 | 76.6 | 83.7 | 68.7 | 30.4 | 19.5% | 84.3 | 78.9 | 74.4% | 64.8 | 27.5 | 38.8 | 61.7 | 91 | 89.2% | 90.9% | 82.8% | 82.6 | 74
CCOC(=O)Nc1ccc2nc(Sc3ccc(Cl)cc3)sc2c1 | 54.2 | 58.8 | 44.6 | 35.1 | 25 | 28.3% | 42.5 | 49.5 | -26.4% (active) | 35.8 | 21 | 42 | 43.4 | 36.8 | 54.4% | 29.1% | 5.63% (active) | 57.3 | 30
CCOC(=O)CCN(CCC(=O)OCC)c1ccccc1 | 101 | 98.4 | 110 | 86 | 111 | 89.8% | 99.6 | 105 | 93.7% | 111 | 121 | 120 | 111 | 81.3 | 93.6% | 107% | 92.4% | 96.4 | 86.6
O=C(c1ccccc1)c1cccc(C(Br)Br)c1 | 92.8 | 101 | 95.1 | 86.7 | 66.4 | 66% | 86.9 | 100 | 96.6% | 93.7 | 46.4 | 88.9 | 103 | 95.7 | 95.5% | 76.2% | 95.2% | 105 | 72.1
ClC1(Cl)C2CCCCCCC21 (configuration not stated) | 107 | 103 | 109 | 108 | 107 | 84.5% | 98.2 | 94.9 | 129% | 121 | 97.8 | 107 | 122 | 117 | 112% | 101% | 117% | 106 | 98.7
